Screen size: about 310,000 compounds; about 14,000 (4.5%) showed an effect of 50% or more. Effects have a minus sign here. The full list was thinned out, with strong results kept by preference.
molecular target: human ether-à-go-go-related gene (hERG) potassium channel (human, UniProt Q12809); assay: primary screen, population patch clamp on CHO cells stably expressing hERG; higher = less effect of the substance
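Also: peak tail current of the secondary pulse compared with the same well before compound.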

Sequence of human ether-à-go-go-related gene (hERG) potassium channel (Q12809 whole entry, looked up): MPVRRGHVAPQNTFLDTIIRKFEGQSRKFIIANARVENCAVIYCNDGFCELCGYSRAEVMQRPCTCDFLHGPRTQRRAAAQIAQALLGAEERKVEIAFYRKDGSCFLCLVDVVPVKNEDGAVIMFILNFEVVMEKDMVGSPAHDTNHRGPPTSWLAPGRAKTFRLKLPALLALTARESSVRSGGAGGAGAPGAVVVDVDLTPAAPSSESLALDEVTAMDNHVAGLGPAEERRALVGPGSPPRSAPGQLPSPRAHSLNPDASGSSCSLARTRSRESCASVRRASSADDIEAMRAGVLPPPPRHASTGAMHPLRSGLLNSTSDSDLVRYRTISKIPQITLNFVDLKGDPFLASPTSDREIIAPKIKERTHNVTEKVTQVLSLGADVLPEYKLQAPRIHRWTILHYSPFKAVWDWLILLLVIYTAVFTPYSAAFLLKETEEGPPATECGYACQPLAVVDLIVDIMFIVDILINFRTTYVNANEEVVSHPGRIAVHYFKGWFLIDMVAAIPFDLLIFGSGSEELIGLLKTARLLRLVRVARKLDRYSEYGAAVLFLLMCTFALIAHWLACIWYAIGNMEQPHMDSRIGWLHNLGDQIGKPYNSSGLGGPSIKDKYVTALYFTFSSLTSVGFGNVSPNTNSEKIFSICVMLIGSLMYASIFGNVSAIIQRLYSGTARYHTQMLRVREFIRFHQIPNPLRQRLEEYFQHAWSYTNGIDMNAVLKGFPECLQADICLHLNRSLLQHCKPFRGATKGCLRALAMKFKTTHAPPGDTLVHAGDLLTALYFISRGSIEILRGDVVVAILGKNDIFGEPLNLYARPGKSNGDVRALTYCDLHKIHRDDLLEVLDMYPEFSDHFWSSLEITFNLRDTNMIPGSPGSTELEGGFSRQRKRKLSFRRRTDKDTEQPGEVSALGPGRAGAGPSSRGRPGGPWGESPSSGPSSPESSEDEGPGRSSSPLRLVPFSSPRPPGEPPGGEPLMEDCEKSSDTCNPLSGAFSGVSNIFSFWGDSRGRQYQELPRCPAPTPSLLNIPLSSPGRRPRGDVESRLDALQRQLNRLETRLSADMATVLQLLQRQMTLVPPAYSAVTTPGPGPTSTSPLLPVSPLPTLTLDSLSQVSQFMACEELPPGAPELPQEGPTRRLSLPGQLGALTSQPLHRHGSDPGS

Row | Compound | hERG current change (%, negative = inhibition) at 10uM [%]
1 | COC(=O)c1sc(NC(=O)COc2ccc(OC)cc2)nc1C | 6.37
2 | Cc1ccc(S(=O)(=O)NCCSc2ccccc2)cc1[N+](=O)[O-] | -0.246
3 | CCc1ccc(C(=O)NNC(=O)CCN2CCN(Cc3ccccc3)CC2)cc1 | -19.8
4 | COc1ccc(C2C3=C(CC(C)(C)CC3=O)Oc3ncn(Cc4ccccc4)c(=N)c32)cc1 (stereo not drawn) | -55.5
5 | Cc1ccc(C(CNC(=O)C(=O)Nc2ccc3c(c2)OCCO3)N2CCN(C)CC2)cc1 (stereo not drawn) | -55.5
6 | CCOC(=O)c1[nH]c(C)c(C(=O)Nc2ccccc2F)c1C | -11.2
7 | O=C(CSc1nc2ccccc2s1)N1N=C(c2cccs2)CC1c1ccc(F)cc1 (stereo not drawn) | 0.782
8 | O=C(Nc1ccc(Cl)cc1)N1CC2CC(C1)c1cccc(=O)n1C2 (stereo not drawn) | 4.31
9 | O=C(CN1CCN(Cc2ccc(F)cc2)CC1)NCCc1ccccc1 | -13.6
10 | CN(C)S(=O)(=O)c1ccc(NC(=O)CN2CCN(c3ccccn3)CC2)cc1 | 13.9
11 | COc1ccc(F)cc1CN1CCN(CC(=O)N2CCc3ccccc32)CC1 | -48.1
12 | CC(C)Oc1ccc(CN2CCCC(CO)(Cc3ccccc3)C2)cc1CO (stereo not drawn) | -43.1
13 | CCN(CC)S(=O)(=O)c1cccc(-c2nnc(SCC(N)=O)n2CCc2ccccc2)c1 | -37.3
14 | O=C(CSc1ccc(Cl)cc1)Nc1ccccc1N1CCN(C(=O)c2ccccc2)CC1 | -14.9
15 | CCNC(=S)Nc1cc(OCC)c(NC(=O)c2ccco2)cc1OCC | -1.82
16 | CCOC(=O)C1CCCN(CCC(=O)Nc2ccc(Br)cc2)C1.Cl (stereo not drawn) | -66.7
17 | COc1c(C)cc(C(=O)C2CCCN(Cc3cccc(O)c3)C2)cc1C (stereo not drawn) | -23.9
18 | CCc1ccc2[nH]c(=O)c(C(c3nnnn3Cc3ccc(OC)cc3)N3CCOCC3)cc2c1 (stereo not drawn) | -19.1
19 | COC(=O)Cc1c(C)c2ccc(OC3CCCCC3=O)c(C)c2oc1=O (stereo not drawn) | 3.77
20 | Cc1ccc(C(=O)N/C(=C\c2ccc(-c3ccccc3[N+](=O)[O-])o2)C(=O)NCCCN2CCOCC2)cc1 | -61.9
21 | Cc1cc(Cl)ccc1C(=O)C1CCCN(C(=O)c2cnn(C(C)C)c2)C1 (stereo not drawn) | -17.7
22 | O=C(c1ccccc1Cl)c1c(O)c2ccccc2oc1=O | -3.19
23 | CCN(CC)CCC(c1ccc(N(C)C)cc1)c1c(O)cc(OC)cc1OC (stereo not drawn) | -0.431
24 | COc1ccc(C(OCC(O)CN(C)C2CCCCC2)c2ccc(OC)cc2)cc1 (stereo not drawn) | -69.8
25 | Cn1c(=O)c2c(SCc3ccccn3)nc(CC(C)(C)C)nc2n(C)c1=O | -79.4

Row | Compound | hERG current change (%, negative = inhibition) at 10uM [%]
26 | COc1cc(C(CC(=O)Nc2ccc(C)cn2)N2Cc3ccccc3C2=O)cc(OC)c1OC (stereo not drawn) | -1.38
27 | O=C(CNC(=O)c1ccc(Oc2ccccc2)cc1)OCc1ccc(Br)cc1 | -0.714
28 | O=C(N/N=C/c1ccc2c(c1)OCO2)/C(=C/c1ccc2c(c1)OCO2)NC(=O)c1ccccc1 | -20.7
29 | COc1ccc(O)c(CN2CCCC(N3CCN(c4ccccc4OC)CC3)C2)c1 (stereo not drawn) | -11
30 | O=C(O)C1(c2ccccc2)CCN(S(=O)(=O)c2ccc(F)c(F)c2)CC1 | 2.44
31 | COc1cccc(-c2nn(-c3ccccc3)cc2CNC(C)Cn2cncn2)c1 (stereo not drawn) | -42.5
32 | Cc1ccc(Oc2ccccc2/C=C2\SC(=O)N(C)C2=O)cc1 | 4.1
33 | CCC1=NN(C(=O)Cc2ccc([N+](=O)[O-])cc2)C(O)(c2ccncc2)C1 (stereo not drawn) | -11.9
34 | C=CCn1c2ccccc2c2nnc(SCCN3CCCCC3)nc21 | -46.4
35 | COc1ccc(/C=C/c2cc[n+](C(=O)Cc3ccccc3)cc2)cc1.[Cl-] | -51.2
36 | c1ccc(-c2cc(-c3ccccc3)[nH]n2)cc1 | 12.3
37 | Cc1ncsc1C(=O)N1N=C2/C(=C/c3ccccc3)CCCC2C1c1ccccc1 (stereo not drawn) | -0.298
38 | COc1ccccc1CNCC(O)(c1ccc(Cl)cc1)c1ccc(Cl)cc1 | -13.7
39 | CCN(CC)S(=O)(=O)c1cccc(-c2nnc(SCc3nnc(-c4cccs4)o3)n2N)c1 | -44.3
40 | CCOC(=O)N/N=C/C=C/c1ccccc1 | 1.98
41 | CCOC(=O)C1CCCN(C(=O)c2sc3nc(-c4ccc(F)cc4)cn3c2C)C1 (stereo not drawn) | -72.9
42 | CCOC(=O)c1c(CSCc2ccccc2)oc2ccc(O)c(CN(C)C)c12.Cl | -73.4
43 | COC(=O)CCCC(NC(=S)N1CC2C[C@@H](C1)Cn1c2cccc1=O)C(=O)OC (stereo partly drawn) | 8.56
44 | O=C(CSc1nc2ccccc2c(=O)n1Cc1ccc(Cl)cc1)NCc1cccs1 | -52.5
45 | CC(C)(C)NC(=O)C(c1ccc(O)cc1)N(C(=O)CCC(=O)Nc1ccccn1)c1ccc(F)cc1 (stereo not drawn) | 8.1
46 | CC(C)c1ccc(NC(=O)C(c2ccccc2)N2CCN(C(=O)c3ccco3)CC2)cc1 (stereo not drawn) | -69.8
47 | CCCn1c(NC(=O)C2CCN(S(=O)(=O)c3cccs3)CC2)nc2ccccc21 | -68.8
48 | Cc1ccc(C)c(-n2cc(CN3CCN(C(=O)c4ncn[nH]4)CC3)c(-c3ccccc3)n2)c1 | -30.7
49 | CCCCN(Cc1ccco1)S(=O)(=O)c1ccc(-c2ccc(=O)[nH]n2)s1 | -27.7
50 | COc1ccccc1/C=N/NC(=O)CC(=O)NCc1cccnc1 | 7.63

Row | Compound | hERG current change (%, negative = inhibition) at 10uM [%]
51 | Cc1ccc(-c2noc(CN(C)C(=O)c3ccc(Br)o3)n2)cc1 | -18.7
52 | NS(=O)(=O)c1ccc(CCNC(=O)CSc2nc3ccccc3c(=O)n2CCN2CCOCC2)cc1 | 41.4
53 | Cc1ccc(Cl)cc1NC(=O)c1cc(NC(=O)C2CCCCC2C(=O)O)ccc1N1CCOCC1 (stereo not drawn) | -6.57
54 | COc1cc(/C=C2/N=C(C3CCCCC3)OC2=O)cc(OC)c1OC | -17.5
55 | Cc1ccc2cccnc2c1NC(=S)NC(=O)c1ccccc1 | 17
56 | COc1ccc(CCN(C)CC(=O)Nc2c(C)cc(C)cc2C)cc1OC.Cl | 4.26
57 | O=[N+]([O-])c1ccc(N2CCN(c3ccc(O)cc3)CC2)cn1 | -52.8
58 | Cc1cc(-c2ccccc2)nc(N2CCC(C(=O)NC(C)C)CC2)n1 | 4.06
59 | Cc1ccc(S(=O)(=O)N2CCN(c3nccnc3C#N)CC2)cc1 | -54.8
60 | CC(=O)c1cn(C)c(=O)n(C)c1=O | 4.7
61 | CCOc1ccc(Cc2nc(C)c(CC(=O)N3CCOCC3)c(=O)[nH]2)cc1 | 8.37
62 | Nc1nnnn1/N=C/c1cccs1 | 3.28
63 | Cc1cccc(N2CCN(C(=O)COc3ccc4ccc(=O)oc4c3)CC2)c1C | 5.66
64 | CCOc1ccc(NC(=O)CN(C)C(=O)CC2OC(=O)c3ccccc32)cc1OCC (stereo not drawn) | 0.75
65 | O=C(CN1CCCCCC1)Nc1ccc(Br)cn1 | -20.7
66 | O=c1[nH]c(C2CCN(S(=O)(=O)c3ccc(C(F)(F)F)cc3)CC2)nc2c1nnn2Cc1ccccc1 | 8.98
67 | Cc1cccc(OCC(O)CN2CCN(c3ccccn3)CC2)c1C.Cl (stereo not drawn) | -45.5
68 | CN1CCN(c2nc3c(c(=O)[nH]c(=O)n3C)n2Cc2ccccc2)CC1 | -25.4
69 | Cc1ccc2oc(-c3ccccc3)nc2c1 | 11.3
70 | OCCNCCCOc1cc(Cl)ccc1Cl | -14.4
71 | COc1cccc2nc3cc(C)c(C)cc3nc12 | -7.73
72 | CCC(C)NC(=O)Cn1cc(S(=O)(=O)N2CCN(c3ccccc3F)CC2)c2ccccc2c1=O (stereo not drawn) | -4.4
73 | Cc1cccc(N(CC(=O)NCC2CCCO2)C(=O)CCC(=O)Nc2nccs2)c1 (stereo not drawn) | 12.9
74 | O=C1N=C(N2C=CC(=C3C=CNC=C3)C=C2)/C(=C/N=NC(=O)c2ccccc2)S1 | 30.3
75 | O=C(C1=C[C@H](c2coc3ccccc3c2=O)C[C@H](OCc2ccc(CO)cc2)O1)N1CCN(Cc2ccc3c(c2)OCO3)CC1 | -57.2

Row | Compound | hERG current change (%, negative = inhibition) at 10uM [%]
76 | CCOC(=O)N1CCN(c2c(N3CCN(c4ccc(OC)cc4)CC3)c(=O)c2=O)CC1 | -46.6
77 | CC(C)C[C@H](NC(=O)c1[nH]cnc1C(=O)N[C@@H](C)c1ccccc1)C(=O)OC(C)(C)C | 12.5
78 | Cc1ccc(-c2nn(CC(=O)NN3CCOCC3)c(=O)c3ccccc23)cc1 | -1.66
79 | O=C(Cc1csc(NC(=O)Nc2ccc(Cl)cc2)n1)NCc1ccccn1 | -44.7
80 | CNC(=O)c1c(NC(=O)c2ccc(S(=O)(=O)N3CCCCC3C)cc2)sc2c1CCN(C)C2 (stereo not drawn) | -3.92
81 | Cc1ccc(NC(=O)NCC(c2ccccc2)N(C)C)cc1 (stereo not drawn) | 12.4
82 | O=C(c1cc(COc2ccc(F)cc2Cl)on1)N1CCC(OCc2cccnc2)CC1 | -75.8
83 | CC(C)(C)c1ccc(C(=O)NCCC(=O)N2CCCC2)cc1 | 16.4
84 | O=C1c2ccccc2C(=O)N1n1c(=O)[nH]c2ccccc2c1=O | 14.9
85 | Cc1cc(C)c2c3c(sc2n1)C(=O)N(c1ccccc1C)CC(=O)N3 | 14.6
86 | CCOc1ccc(-c2nnc3ccc(SCC(=O)N4CCCCC4)nn23)cc1 | -5.88
87 | CCc1ccc(-c2cc(C)no2)cc1S(=O)(=O)NCCN1CCC(C)CC1 | -7.14
88 | C(#Cc1ccccc1)CN1CCOCC1.Cl | 22.9
89 | COc1ccc(CC(=O)OC2CCCN(C)C2)cc1.Cl (stereo not drawn) | 19.3
90 | CCN(CC)CCCN1C(=O)CSC1c1ccc([N+](=O)[O-])cc1.Cl (stereo not drawn) | -72.8
91 | C(=C\c1ccccc1)/CSc1nnc(-c2ccncc2)n1Cc1ccco1 | -63.9
92 | CC(C)CCN1CCN(Cc2cccc(C(F)(F)F)c2)CC1CCO (stereo not drawn) | -55.1
93 | CC(=O)Nc1ccc(Sc2ccccc2C(=O)O)c(C(=O)O)c1 | 19.4
94 | COc1cccc(C(c2nnnn2Cc2ccccc2)N2CCN(C(=O)c3ccco3)CC2)c1OC (stereo not drawn) | -30.2
95 | O=C(NC1CCCCC1)c1cc(S(=O)(=O)N2CCOCC2)c(Cl)cc1Cl | 13.6
96 | CCOC(=O)CNC(=O)c1ccc(Br)s1 | -9.48
97 | CCOC(=O)c1c(NC(=O)c2nn(CC)cc2Br)sc2c1CCCCC2 | 8.6
98 | COc1ccc(-c2nc3nc(C)cc(=O)n3[nH]2)cc1 | 17.9
99 | Cc1ccccc1NC(=O)Cn1nc(-c2ccc(Cl)s2)ccc1=O | 13.6
